# Measurements taken from the supplement of paper PMC10338343.
# ± gives the standard deviation.
# Test system: EfPiwi piRISC loaded with L1MC piRNA (26 nt)
# Assay: pre-steady-state target cleavage rate (min^-1); auxiliary factor: 500 nM Ephydatia muelleri Gtsf1; guide: L1MC piRNA 5'p-UAACUAAAUACUAUGCAAGCUGUAGG; MIWI and MILI are mouse PIWI proteins and EfPiwi is from a freshwater sponge; tags in brackets are library labels; higher = faster piRNA-guided slicing of the target
# How it was run: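 Three pooled Cleave-'n-Seq trials supplied the data, with k3 capped at 0.0001 min^-1. In each, […] transcribed, DNA-blocked target RNA library and 1 nM active affinity-purified piRISC with one synthetic guide reacted in HEPES–potassium acetate buffer at 33 °C for 0–8 or 0–960 min, with or without 500 nM GTSF1 partner protein. Uncleaved targets were sequenced and normalised to depth and to weakly complementary targets. A burst-and-steady-state fit provided the pre-steady-state cleavage rate.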
row,Sequence,pre-steady-state target cleavage rate
1,UCCUGCUACAGAUUGCAUAGUAUUUAGUUA,0.0138 ± 0.0034
2,UCCUGCUACUGCAUGCAUAGUAUUUAGUUA,0.00847 ± 0.0024
3,UCCUGGUACAGCUAGCAUAGUAUUUUGUUA,0.00396 ± 0.0023
4,UCCUCCUACAGCUUCCAAAGUAUUUAGUUA,0.00527 ± 0.0019
5,UCCUGGAUGAGGUUGCAUAGUAUUUAGUUA,0.00786 ± 0.0024
6,UCCUGGAUCAGCAUGCAUAGUAUUUAGUUA,0.12 ± 0.026
7,UCCUCGUACACCUUGCAUAGUAUUUAGUUA,0.1 ± 0.029
8,UCCUGGAACUGCAUGCAUAGUAUUUAGUUA,0.0126 ± 0.0039
9,UCCUGGAUCAGCAUGCAUAGUAAUUAGUUA,0.00437 ± 0.0016
10,UCCUCCGUACAGCUUGCAUAGUAUUUAGUUA,0.0578 ± 0.018
11,UCCUGGAUGUCCUUGCAUAGUAUUUAGUAA,0.00321 ± 0.0025
12,UCCUCCUUCAGCUUGCAUAGUAAUUAGUUA,0.0731 ± 0.025
13,UCCUGGUUCAGCUAGCAUAGUAUUUAGUUA,0.0263 ± 0.0083
14,UCCUCCUACAGCUUGCAAGUAUUUAGUUA,0.00641 ± 0.0026
15,UCCUGGAUCACCUUGCAUAGUAAUUAGUUA,0.123 ± 0.049
16,UCCUGGAUCAGCUUGCAUAGUAUUUAGAUUA,0.00483 ± 0.0016
